Publication PMC4552634, “A New Set of Chemical Starting Points with Plasmodium falciparum Transmission-Blocking Potential for Antimalarial Drug Discovery” (PLoS ONE, 2015)
Screen size: about 13,000 compounds; about 3,200 (25%) showed an effect of 50% or more. The list shows a part of the results.

The molecules below were run on P. falciparum stage V gametocytes. Conditions: 48 h, 5 µM; inhibitor.
Design: BacTiter-Glo ATP luminescence viability of purified stage V gametocytes in 384-well plates, per cent inhibition versus DMSO

Structure (SMILES)	% Inhibition [%]
CCN(CC)CCN(Cc1ccc(-c2ccc(C(F)(F)F)cc2)cc1)C(=O)Cn1c(CCc2cccc(F)c2F)cc(=O)cc1-c1ccccc1 [TCMDC-141688]	100.1
CC[C@H]1CN2CC[C@@H]1C[C@H]2[C@H](O)c1cc(N2CCC(N3CCCCC3)CC2)nc2ccc(OC)cc12 [TCMDC-141442]	105.7
Cn1nc(-c2ccc(NC(=O)Nc3cc(C(F)(F)F)ccc3F)c(F)c2)c2cnc(NCCCn3ccnc3)nc21 [TCMDC-141612]	3.105
O=C(NCc1cccs1)[C@H](Cc1ccccc1)Nc1ccnc(NCCc2ccccc2)n1 [TCMDC-134810]	62.6
COc1cccc(NC(=O)c2ccc(NCCCN3CC(C)CC(C)C3)c([N+](=O)[O-])c2)c1 (stereo not drawn) [TCMDC-125689]	53.82
COc1cc(OCCCCCCON2C(N)=NC(N)=NC2(C)C)cc(OC)c1OC [TCMDC-131371]	3.006
CC(C)(C)c1ccc(C(=O)Nc2cccc(Nc3c(C(=O)NCc4cccc(C(F)(F)F)c4)cnc4c(O)cccc34)c2)cc1.O=C(O)C(F)(F)F [TCMDC-139610]	57.39
Cc1cc(Cl)c(S(=O)(=O)N(C)c2ccccc2)cc1OCC(=O)NC1CCCCC1 [TCMDC-124368]	-27.39
Cc1cccc2nc(-c3ccc(-c4ccc(CN5CCN(c6ccc(C#N)cn6)CC5)cc4)s3)[nH]c12.O=C(O)C(F)(F)F [TCMDC-133116]	1.839
COc1cc2nc(N[C@@H](CO)c3ccccc3)nc(NCc3ccccc3)c2cc1OC [TCMDC-132024]	6.921
CN1CCN(c2ccc(-c3cc(-c4cc(F)c(F)c(F)c4)cnc3N)cc2)CC1 [TCMDC-133345]	-8.308
Cc1ccccc1-c1nc2c(CN3CCC(O)(c4ccccc4)CC3)c(O)ccc2[nH]1 [TCMDC-136533]	40.24
COc1c(Br)cc(Br)cc1-c1ccc(CN2C3CCCC2CCC3)[nH]1 [TCMDC-138965]	-8.76
COc1ccc(CCNC(C)Cc2ccc(C(=O)Nc3ccc(CC(C)NCCc4cccc(Cl)c4)cc3)cc2)cc1 (stereo not drawn) [TCMDC-139750]	113.2
CCCCC1(NC(=O)[C@H](CC(C)C)Nc2ccc(C#N)c3ccccc23)CCCCC1 [TCMDC-136624]	-52.31
O=C(Nc1cccc(CN2CCN(Cc3cccc(O)c3)CC2)c1)c1ccc(Cl)c(Cl)c1 [TCMDC-134618]	76.18
O=C(CN1CCCC1)Nc1cccc(C(=O)Nc2cccc(C(F)(F)F)c2)c1 [TCMDC-124512]	78.8
CC(=O)Nc1ccc(S(=O)(=O)Nc2ccc(Nc3nc(C)cc(N4CCCCC4)n3)cc2)cc1 [TCMDC-124950]	-6.943
CON(C)C(=O)[C@@H](CCCCNC(=O)OCc1ccccc1)NC(=O)OC(C)(C)C [TCMDC-132004]	-2.99
CN(C)CCNC(=O)c1csc(Nc2ccc(Cl)c(Cl)c2)n1 [TCMDC-123722]	-60.24
c1ccc(Cn2nnnc2-c2cccc(Nc3ccnc4cc(-c5nccs5)ccc34)c2)cc1 [TCMDC-138337]	1.923

Structure (SMILES)	% Inhibition [%]
Cc1cccc2[nH]c(-c3cccc(-c4cccc(NC(=O)C5CC(=O)Nc6ccccc65)c4)c3)nc12 (stereo not drawn) [TCMDC-137097]	79.84
COc1ccc(NC(=O)Nc2cccc(-c3cccc(-c4nc5c(C)cccc5[nH]4)c3)c2)cc1 [TCMDC-133247]	-12.94
COc1ccc(Br)cc1C1C2C(=O)N(c3ccc(Br)cc3)C(=O)C2C2(C(=O)O)CC(OCc3ccccc3)CN12 (stereo not drawn) [TCMDC-139264]	14.59
COc1cc(CNc2ncc(-c3ccsc3)c(-c3nccs3)n2)cc(OC)c1 [TCMDC-124844]	31.51
COc1ccccc1CN1CCC(NC(=O)c2ccc(-c3cccc(Cl)c3)s2)CC1 [TCMDC-134356]	-14.44
COc1nc2c(CCN3CC[C@H](NCc4cc(C#N)c5c(c4)CCO5)[C@H](O)C3)ccnc2cc1F [TCMDC-135969]	-20.52
CC(=O)NCC(=O)NC1=NC(C)(C)N(OCc2ccc3ccccc3c2)C(N)=N1 [TCMDC-131579]	9.815
Cc1ccccc1C1CCN(C2CCC(NC(=O)c3ccc(-c4cccc(C(F)(F)F)c4)o3)CC2)CC1 (stereo not drawn) [TCMDC-134108]	57.44
Cc1ccc(O)c(CN2CCCC(COC(c3ccc(F)cc3)c3ccc(F)cc3)C2)c1 (stereo not drawn) [TCMDC-136033]	-2.358
CO[C@H](C)[C@H](NC(=O)[C@H](CC(C)C)[C@H](CCC(F)(F)F)N(O)C=O)C(=O)Nc1nccs1 [TCMDC-138190]	15.4
CCC(C)NS(=O)(=O)c1ccc2nc(Nc3ccc(C)cc3)n(C3CCCCC3)c2c1 (stereo not drawn) [TCMDC-136232]	-89.75
CCc1nonc1NC(=O)c1oc2c(C)c(C)ccc2c1C [TCMDC-123827]	4.304
C=Cc1c(C2CCN(CCCCNC(=O)c3ccc(-c4ccc(C#N)cc4)cc3)CC2)ccc2c1CCCC2 [TCMDC-135273]	38.74
Oc1cccc(-c2cnc3ccc(NCc4ccc(F)cc4)nn23)c1 [TCMDC-136676]	39.41
CN1CCC(Oc2ccc(CN3CC[C@H](NC(=O)c4ccc(Cl)c(F)c4)C3)c3ccccc23)C1 (stereo partly drawn) [TCMDC-135274]	60.57
CC1(C)N=C(N)N=C(N)N1OCCCOc1cc(Cl)ccc1Cl [TCMDC-131679]	20.73
O=C(/C=C/c1ccc(Cl)c(Cl)c1)NCCCCCN1CCCC(CNS(=O)(=O)c2cccc(C(F)(F)F)c2)C1 (stereo not drawn) [TCMDC-139597]	100.9
CN(C(=O)Nc1ccc(C(F)(F)F)cc1)C1CCN(CCCCCNC(=O)/C=C/c2ccc(Cl)c(Cl)c2)CC1 [TCMDC-139524]	54.85
Cc1cccc(C)c1N1CCN(C2CCC(NC(=O)c3cc4ccccc4[nH]3)CC2)CC1 (stereo not drawn) [TCMDC-132890]	-33.12
CCCCOP(=O)(COc1ccc(CCN(CC(O)COc2cccc3[nH]c4ccccc4c23)CC(O)COc2cccc3[nH]c4ccccc4c23)cc1)C1CCCCC1 (stereo not drawn) [TCMDC-139016]	44.85
COc1cc(-c2ccc3c(-c4ccc(C(=O)N5CCN(C)CC5)cc4)[nH]nc3n2)cc(OC)c1OC [TCMDC-124890]	40.62
